Measured values published in PubChem BioAssay AID504834 (National Center for Advancing Translational Sciences (NCATS), 2011).
Among all 320,000 compounds or so, about 22,000 (6.9%) were called active. Roughly 27% stayed inconclusive and do not appear here. The list comes from a sample in which actives are over-represented; it also holds similar structures and randomly drawn compounds. A number with no mark means an inactive call. The call rests on the fitted dose curve; in most records, active means well fitted inhibition curve with a large enough effect; inconclusive means small, poorly fitted or top-dose-only effect, or another doubt; inactive means no such curve, though single readings can be large or run the other way.

Assay: Primary qHTS for delayed death inhibitors of the malarial parasite plastid, 96 hour incubation
Conditions: P. falciparum luciferase reporter growth; series mostly up to 28.7 µM; activity change, negative = inhibition: at the top concentration
Outline: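 Compounds incubated with erythrocytes infected by luciferase-expressing P. falciparum (2% hematocrit, 0.05% parasitemia final) for 96 hours, 37 C in 5% CO2. Growth inhibition scored as decreased luciferase luminescence.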
On the % scale 0 is the no-effect control and ±100 the full control effect; potency means the concentration at half of the fitted maximal effect.

Structure (SMILES) | activity change, negative = inhibition | Potency
Cc1ccc(CNC(=O)CC(NC(=O)c2ccccc2)c2ccccc2)cc1 (stereo not drawn) | -14.6% | 
COCCn1nnnc1C(c1ccccc1Cl)N1CCN(c2ccccc2OC)CC1 (stereo not drawn) | -5.44% | 
O=C(CSc1nccc(=O)[nH]1)Nc1ccc(N2CCOCC2)c(Cl)c1 | -26.5% | 
CCCCCCn1cc(C(=O)O)c(=O)c2cc(F)c(N3CCCCC3)cc21 | -5.73% | 
CCCOc1ccc(NC(=O)CC2C(=O)N(C)C(=S)N2Cc2ccc3c(c2)OCO3)cc1 (stereo not drawn) |  | 0.329 µM (active)
Nn1c(SCC(=O)Nc2nccs2)nnc1-c1ccco1 | -3.03% | 
CC(=O)OCCOCn1cnn2c(=O)c(Br)c(C)nc12 | 38.7% | 
Cc1ccc(OCCOc2cccc(/C=N/NC(N)=O)c2)cc1 | -1.16% | 
CC(=O)N(CCCN(C)C)c1nc2ccc(C)cc2s1 | 9.36% | 
CC(C)N(C(=O)c1ccc(-c2ccccc2F)cc1)C(C)C |  | 4.65 µM (active)
Cc1ccccc1N1CCN(S(=O)(=O)c2ccc3ccccc3c2)CC1 | 14.2% | 
Cc1ccc(S(=O)(=O)Nc2nc(CN3CCOCC3)nc3sc(C)c(C)c23)cc1 | 1.88% | 
COCCNC(=O)c1ccc(N2CCC3(CC2)OCCO3)c([N+](=O)[O-])c1 |  | 14.7 µM (active)
COc1cc(C(CCN2CCN(c3ccccc3)CC2)c2c(OC)cc(OC)c3ccc(=O)oc23)cc(OC)c1OC (stereo not drawn) |  | 8.28 µM (active)
Cc1cc(OCCCCOc2ccc(C#N)cc2)ccc1[N+](=O)[O-] | 12.6% | 
Cc1ccc2nc(S(=O)(=O)O)[nH]c2c1 | 20.9% | 
COc1ccccc1CN(C)C(=O)c1cc2ccccc2o1 | -19.2% | 
CCc1nn(CC(=O)N2CCN(c3cc(C)ccc3C)CC2)c(=O)c2cc3occc3n12 | -0.478% | 
O=C(CCCC(=O)N1CCN(c2cccc(Cl)c2)CC1)c1ccccc1 | 4.4% | 
COc1ccccc1NC(=O)CSc1nc2sc(C)c(C)c2c(=O)n1Cc1ccco1 | 19.6% | 
CC(C)c1c(C(=O)N/N=C/c2ccccc2C(=O)O)nnn1-c1nonc1N | 100% | 
COc1ccc(C/C(C)=N/NC(=O)c2ccncc2)cc1 | 13.4% | 
Cc1ccc2[nH]c(C)c(CCNC(=O)NC3CCCCC3)c2c1 |  | 1.47 µM (active)
CN1CCN(S(=O)(=O)c2cccc(C(=O)N3CCc4ccccc43)c2)CC1 | -2.85% | 
O=C(c1ccc[nH]c1=S)N1CCN(S(=O)(=O)c2ccc(Br)cc2Cl)CC1 | -19.4% | 
COc1ccc(NS(=O)(=O)c2ccc(F)cc2F)cn1 | 36% | 
COc1ccc(CN2CC(C(=O)NC3CCCCC3)CC2=O)cc1 (stereo not drawn) | 23.7% | 

Structure (SMILES) | activity change, negative = inhibition | Potency
O=C(CCCN1C(=O)/C(=C\c2ccco2)SC1=S)Nc1cccc2ccccc12 | 10.4% | 
COc1ccccc1C(CNC(=O)c1cccc(S(=O)(=O)Nc2ccc(F)cc2)c1)N(C)C (stereo not drawn) |  | 8.28 µM (active)
Cc1cc(C)c(S(=O)(=O)NCC2CCC(C(=O)NCc3ccc4c(c3)OCO4)CC2)c(C)c1 (stereo not drawn) | -66.7% | 
CC(C)C[C@H](NC(=O)C1CC(=O)N(c2ccc3c(c2)OCCO3)C1)C(=O)NC1CCCC1 (stereo partly drawn) | -33.8% | 
CC(C)NC(=O)CCCn1c(=S)[nH]c2cc3c(cc2c1=O)OCO3 | 4.1% | 
COc1ccc(/C=C/C(=O)c2ccc(OC)cc2O)cc1 | 0.573% | 
COc1ccc(C(=O)NC(C)CCc2ccccc2)c(OC)c1 (stereo not drawn) | -22.5% | 
CCOC(=O)CNc1nc(Cl)nc(Nc2ccc(OC)cc2OC)n1 | 0.58% | 
COc1ccc(CNS(=O)(=O)c2ccc(NC(=O)N3CCCCC3)cc2)cc1 | -9.06% | 
CC(=O)c1ccc(NC(=O)CCc2nnc3ccc(NCc4ccco4)nn23)cc1 | 15.2% | 
C=CCC(NC(=O)Cc1ccccc1)C(=O)NCCC (stereo not drawn) | -3.59% | 
CCNC(=O)Nc1ccc(S(=O)(=O)Nc2cnc(C)nc2C)cc1 | -11% | 
C/C=C/C(=O)OCc1csc(CC(=O)Nc2ccccc2C)n1 | -7.19% | 
CCC1CCC2(CC1)NC(=O)N(CC(=O)Nc1ccc(OC)cc1)C2=O (stereo not drawn) | 29.4% | 
CCOC(=O)c1c(-c2ccc(C)cc2)csc1/N=C(\C)C1=C(O)c2ccccc2C1=O | -6.18% | 
Fc1ccc(OCc2nn3c(Cn4nnc5ccccc54)nnc3s2)cc1 | -28.1% | 
CCC(=O)Nc1ccccc1N1CCN(S(C)(=O)=O)CC1 | 18.3% | 
Cc1cc(-c2ccc(S(=O)(=O)N3CCN(c4cccc(C(F)(F)F)c4)CC3)s2)on1 |  | 13.1 µM (active)
O=C(NCCc1ccccc1)Oc1ccc(Cl)cc1 | 83.8% | 
Cc1ccc(C(=O)N2CCC(n3nccc3NC(=O)Nc3cccc(F)c3)CC2)cn1 | 0% | 
O=C(CN1C(=O)NC2(CCCC2)C1=O)OCCOc1ccc(F)cc1 | 52.9% | 
CC1CN(C(=S)Nc2cccc(F)c2)CC(C)O1 (stereo not drawn) | -26.1% | 
COc1ccc(/C=C/C(=O)Nc2ccc3c(c2)OCCO3)cc1OC | -3.91% | 
Cc1cc(C)cc(OCC(=O)Nc2ccc(S(=O)(=O)Nc3ccccn3)cc2)c1 |  | 1.65 µM (active)
Cc1cc(C)n(-c2ccc(NC(=O)C3CCCCN3C(=O)c3cccs3)cc2)n1 (stereo not drawn) | 33.4% | 
Cc1ccc(NS(=O)(=O)c2c(C)[nH]c(C)c2C(=O)N2CCCCC2)c(C)c1 | -29.1% | 
